# Source: publication PMC7862700, “An all-to-all approach to the identification of sequence-specific readers for epigenetic DNA modifications on cytosine”
# What was measured:
# Assay in all cases: DAPPL (digital affinity profiling via proximity ligation, sequencing); 10 mM Tris-HCl pH 7.5, 50 mM NaCl, 1 mM DTT, 4% glycerol, room temperature, 30 min; GST-TFs on glutathione beads, 16-mer random dsDNA library, 0.1% formaldehyde crosslink after washing; high values mean tight binding
# FEV = molecular target: T1, FEV (Homo sapiens, UniProt Q99581 1-238); details: protein: recombinant; tags: N-terminal GST; dsDNA, one strand shown
# T1 sequence: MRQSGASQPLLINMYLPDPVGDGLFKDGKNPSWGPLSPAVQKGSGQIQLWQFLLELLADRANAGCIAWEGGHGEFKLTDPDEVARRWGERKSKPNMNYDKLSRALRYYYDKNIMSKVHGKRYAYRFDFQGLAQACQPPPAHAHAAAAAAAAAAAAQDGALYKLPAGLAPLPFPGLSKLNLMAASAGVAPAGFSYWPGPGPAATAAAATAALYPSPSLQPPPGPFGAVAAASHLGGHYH
# Summary of the method: (§1)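 Pools of DNA-barcoded human transcription factors, expressed in yeast as GST fusions on glutathione beads and combined with a tag-only sample, were incubated with 200 nmole of a 16-mer random double-stranded DNA library. Incubation took 30 min at room temperature in Tris/NaCl/DTT/glycerol buffer and was followed by washing, 0.1% formaldehyde crosslinking, proximity ligation (BsaI/T4 ligase, 1 h, 37 °C), PCR amplification and sequencing on an Illumina NextSeq500. Binding signal is the ratio of a hexamer's read frequency for a factor to its frequency for the tag-only sample.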
# ETV5 = ETV5 (Homo sapiens, UniProt P41161 1-510); details: protein: recombinant; tags: N-terminal GST; dsDNA, one strand shown
# Sequence of ETV5 (P41161 whole entry): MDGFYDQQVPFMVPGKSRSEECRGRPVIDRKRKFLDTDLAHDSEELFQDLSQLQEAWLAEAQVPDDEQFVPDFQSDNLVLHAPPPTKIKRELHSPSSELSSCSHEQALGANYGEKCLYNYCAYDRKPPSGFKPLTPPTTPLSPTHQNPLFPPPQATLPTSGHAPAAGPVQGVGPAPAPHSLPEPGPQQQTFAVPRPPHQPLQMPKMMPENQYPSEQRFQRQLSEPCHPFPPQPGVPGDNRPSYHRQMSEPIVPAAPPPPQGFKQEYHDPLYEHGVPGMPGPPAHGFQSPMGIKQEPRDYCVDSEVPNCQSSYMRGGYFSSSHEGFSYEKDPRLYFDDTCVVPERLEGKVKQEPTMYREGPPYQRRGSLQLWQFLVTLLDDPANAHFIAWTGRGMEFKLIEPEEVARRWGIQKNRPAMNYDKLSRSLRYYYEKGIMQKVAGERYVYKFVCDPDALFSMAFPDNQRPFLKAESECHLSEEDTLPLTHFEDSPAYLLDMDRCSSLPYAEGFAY
# Summary of the method: as §1
# HSF1 = HSF1 (Homo sapiens, UniProt Q00613 1-529); details: protein: recombinant; tags: N-terminal GST; chain copies: 3; dsDNA, one strand shown
# Sequence of HSF1 (Q00613 whole entry): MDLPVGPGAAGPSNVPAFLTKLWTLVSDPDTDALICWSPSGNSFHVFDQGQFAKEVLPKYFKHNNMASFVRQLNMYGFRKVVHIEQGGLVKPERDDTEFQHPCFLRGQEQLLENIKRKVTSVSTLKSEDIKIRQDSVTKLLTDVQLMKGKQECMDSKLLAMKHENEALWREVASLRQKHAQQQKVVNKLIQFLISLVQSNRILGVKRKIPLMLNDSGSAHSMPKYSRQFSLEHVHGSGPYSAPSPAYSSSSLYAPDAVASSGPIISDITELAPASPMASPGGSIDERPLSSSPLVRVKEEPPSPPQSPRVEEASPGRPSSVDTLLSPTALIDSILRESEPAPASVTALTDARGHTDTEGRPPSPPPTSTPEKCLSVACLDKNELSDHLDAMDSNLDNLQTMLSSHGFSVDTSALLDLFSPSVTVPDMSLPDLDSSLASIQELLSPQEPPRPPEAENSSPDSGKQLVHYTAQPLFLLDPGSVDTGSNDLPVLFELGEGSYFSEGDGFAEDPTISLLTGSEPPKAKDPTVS
# Summary of the method: as §1
# SPIC = molecular target: T2, SPIC (Homo sapiens, UniProt Q8N5J4 1-248); details: protein: recombinant; tags: N-terminal GST; dsDNA, one strand shown
# T2 sequence: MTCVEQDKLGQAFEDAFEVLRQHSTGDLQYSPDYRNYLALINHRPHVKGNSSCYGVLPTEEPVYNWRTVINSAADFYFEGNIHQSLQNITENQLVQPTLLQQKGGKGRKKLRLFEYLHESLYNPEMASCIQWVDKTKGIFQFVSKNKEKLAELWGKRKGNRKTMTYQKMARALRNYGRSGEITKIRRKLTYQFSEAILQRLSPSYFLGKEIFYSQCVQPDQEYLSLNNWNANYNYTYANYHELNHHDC
# Summary of the method: as §1
# ELF4 = ELF4 (Homo sapiens, UniProt Q99607 1-663); details: protein: recombinant; tags: N-terminal GST; dsDNA, one strand shown
# Sequence of ELF4 (Q99607 whole entry): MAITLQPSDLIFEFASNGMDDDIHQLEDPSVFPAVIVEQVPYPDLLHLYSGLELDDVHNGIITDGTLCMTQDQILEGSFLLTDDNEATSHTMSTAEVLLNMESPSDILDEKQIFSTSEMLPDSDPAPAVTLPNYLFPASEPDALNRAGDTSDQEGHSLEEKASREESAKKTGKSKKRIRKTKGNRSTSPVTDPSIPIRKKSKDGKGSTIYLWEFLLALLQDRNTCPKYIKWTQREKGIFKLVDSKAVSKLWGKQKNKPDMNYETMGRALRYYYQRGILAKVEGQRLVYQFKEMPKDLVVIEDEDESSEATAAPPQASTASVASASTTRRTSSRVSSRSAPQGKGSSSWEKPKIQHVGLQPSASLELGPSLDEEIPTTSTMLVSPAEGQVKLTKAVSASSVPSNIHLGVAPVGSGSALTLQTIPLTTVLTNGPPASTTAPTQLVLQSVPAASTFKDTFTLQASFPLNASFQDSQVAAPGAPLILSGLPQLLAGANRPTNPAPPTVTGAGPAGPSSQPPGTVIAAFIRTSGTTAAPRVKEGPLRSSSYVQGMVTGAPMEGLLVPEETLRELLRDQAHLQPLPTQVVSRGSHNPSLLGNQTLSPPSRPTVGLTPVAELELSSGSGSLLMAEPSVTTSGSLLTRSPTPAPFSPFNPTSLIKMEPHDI
# Summary of the method: as §1
# ELK4 = molecular target: T3, ELK4 (Homo sapiens, UniProt P28324-2 1-405); details: protein: recombinant; tags: N-terminal GST; dsDNA, one strand shown
# T3 sequence: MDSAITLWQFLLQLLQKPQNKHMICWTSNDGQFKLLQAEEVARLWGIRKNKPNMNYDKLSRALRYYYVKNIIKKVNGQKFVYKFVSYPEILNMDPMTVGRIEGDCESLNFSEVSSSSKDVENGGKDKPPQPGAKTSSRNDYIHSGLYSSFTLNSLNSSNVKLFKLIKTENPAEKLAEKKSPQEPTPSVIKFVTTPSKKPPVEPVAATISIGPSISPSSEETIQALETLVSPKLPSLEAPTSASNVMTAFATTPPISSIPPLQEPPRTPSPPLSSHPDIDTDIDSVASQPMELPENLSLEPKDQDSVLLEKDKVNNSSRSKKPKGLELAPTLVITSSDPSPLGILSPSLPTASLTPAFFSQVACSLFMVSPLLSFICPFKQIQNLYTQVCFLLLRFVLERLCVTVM
# Summary of the method: as §1
# ETV2 = molecular target: T4, ETV2 (Homo sapiens, UniProt O00321 1-342); details: protein: recombinant; tags: N-terminal GST; dsDNA, one strand shown
# T4 sequence: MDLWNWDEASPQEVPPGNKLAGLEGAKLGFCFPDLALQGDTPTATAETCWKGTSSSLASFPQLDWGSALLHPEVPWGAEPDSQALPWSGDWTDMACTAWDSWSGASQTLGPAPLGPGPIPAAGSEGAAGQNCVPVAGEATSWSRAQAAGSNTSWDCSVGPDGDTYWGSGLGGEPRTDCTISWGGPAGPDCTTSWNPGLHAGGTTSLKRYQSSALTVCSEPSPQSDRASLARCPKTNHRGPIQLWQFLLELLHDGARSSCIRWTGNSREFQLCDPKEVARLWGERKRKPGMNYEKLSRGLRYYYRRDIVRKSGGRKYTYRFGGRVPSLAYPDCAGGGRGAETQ
# Summary of the method: as §1
# ELF3 = molecular target: T5, ELF3 (Homo sapiens, UniProt P78545 1-371); details: protein: recombinant; tags: N-terminal GST; dsDNA, one strand shown
# T5 sequence: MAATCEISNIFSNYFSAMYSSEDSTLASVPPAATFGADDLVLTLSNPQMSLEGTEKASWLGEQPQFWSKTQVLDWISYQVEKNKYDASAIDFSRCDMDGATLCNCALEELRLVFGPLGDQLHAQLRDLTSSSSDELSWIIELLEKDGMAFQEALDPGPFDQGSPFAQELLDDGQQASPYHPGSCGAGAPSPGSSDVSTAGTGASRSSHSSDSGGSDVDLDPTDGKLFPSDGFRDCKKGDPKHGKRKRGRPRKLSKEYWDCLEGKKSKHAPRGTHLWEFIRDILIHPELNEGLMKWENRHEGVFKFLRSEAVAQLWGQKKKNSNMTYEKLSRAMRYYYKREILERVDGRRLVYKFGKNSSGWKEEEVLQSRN
# Summary of the method: as §1
# CRX = CRX (Homo sapiens, UniProt O43186 1-299); details: protein: recombinant; tags: N-terminal GST; dsDNA, one strand shown
# Sequence of CRX (O43186 whole entry): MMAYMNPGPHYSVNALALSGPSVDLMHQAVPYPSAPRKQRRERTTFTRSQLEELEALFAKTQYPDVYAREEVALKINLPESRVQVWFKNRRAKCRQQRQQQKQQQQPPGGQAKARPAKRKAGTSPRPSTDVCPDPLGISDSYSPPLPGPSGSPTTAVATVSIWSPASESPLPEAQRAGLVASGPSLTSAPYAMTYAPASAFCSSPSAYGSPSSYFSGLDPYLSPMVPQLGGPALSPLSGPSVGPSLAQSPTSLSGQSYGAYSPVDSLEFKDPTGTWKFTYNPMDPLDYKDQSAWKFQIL
# Summary of the method: as §1
# ETV1 = ETV1 (Homo sapiens, UniProt P50549 1-477); details: protein: recombinant; tags: N-terminal GST; dsDNA, one strand shown
# Sequence of ETV1 (P50549 whole entry): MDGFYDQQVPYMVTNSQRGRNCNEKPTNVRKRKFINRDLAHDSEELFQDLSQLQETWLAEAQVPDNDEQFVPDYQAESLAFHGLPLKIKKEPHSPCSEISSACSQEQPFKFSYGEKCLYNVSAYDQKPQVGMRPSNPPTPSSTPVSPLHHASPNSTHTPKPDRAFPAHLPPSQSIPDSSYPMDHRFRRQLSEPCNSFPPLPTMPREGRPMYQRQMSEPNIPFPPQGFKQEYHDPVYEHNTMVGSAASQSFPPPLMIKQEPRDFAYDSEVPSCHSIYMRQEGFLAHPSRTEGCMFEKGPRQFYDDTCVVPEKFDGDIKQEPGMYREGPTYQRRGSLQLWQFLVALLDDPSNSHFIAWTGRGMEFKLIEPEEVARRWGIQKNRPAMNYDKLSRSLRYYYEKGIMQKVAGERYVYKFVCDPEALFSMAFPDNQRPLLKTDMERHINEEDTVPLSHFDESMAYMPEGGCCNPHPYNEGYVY
# Summary of the method: as §1
sequence,measurement,setting,value
GACATT,binding signal,FEV,"1.13 fold enrichment (6-mer frequency, TF over GST control)"
same,binding signal,ETV5,"1.17 fold enrichment (6-mer frequency, TF over GST control)"
same,binding signal,HSF1,"1.09 fold enrichment (6-mer frequency, TF over GST control)"
same,binding signal,SPIC,"1.12 fold enrichment (6-mer frequency, TF over GST control)"
same,binding signal,ELF4,"1.14 fold enrichment (6-mer frequency, TF over GST control)"
same,binding signal,ELK4,"1.1 fold enrichment (6-mer frequency, TF over GST control)"
same,binding signal,ETV2,"1.13 fold enrichment (6-mer frequency, TF over GST control)"
same,binding signal,ELF3,"1.16 fold enrichment (6-mer frequency, TF over GST control)"
same,binding signal,CRX,"1.01 fold enrichment (6-mer frequency, TF over GST control)"
same,binding signal,ETV1,"1.26 fold enrichment (6-mer frequency, TF over GST control)"
